Experimental data: PubChem BioAssay AID651610 (Broad Institute, 2012)
In all, about 360,000 compounds went through this assay and about 3,900 (1.1%) were called active.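 The calls were made as follows: active = mean replicate inhibition score of at least 50 and every replicate individually at or above 50; inconclusive = only one of the two criteria met; inactive = mean below 50 and not all replicates reaching 50.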 This excerpt belongs to a sample that is enriched for actives.

Assay: blockers of JRFL envelope-mediated fusion – HeLa-JRFL effector, CEM21 target cells, luciferase, primary screen (AID 651610);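 also: 0% = plate neutral controls and 100% = maraviroc near 300 nM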
Details: HeLa-JRFL Env/CEM21 cell fusion, active compounds read high; at 16.7 µM unless noted

inhibition, inactive:
CCCN(C)C[C@H]1OCCCC[C@@H](C)Oc2ccc(N(C)C)cc2C(=O)N([C@H](C)CO)C[C@@H]1C 0.797%
CCCN(C)C[C@H]1Oc2ncc(C#CC3CCCCC3)cc2C(=O)N([C@H](C)CO)C[C@@H]1C 18.3%
O=C(O)CC/C(=C\c1cc2c(cc1Br)OCO2)c1nc2ccccc2s1 -9.93% [at 12.3 µM]
Cc1occc1C(=O)Nc1cccc(S(=O)(=O)N2CCOCC2)c1 -25.4% [at 12.3 µM]
O=C(Cc1ccncc1)Nc1ccc2c(c1)[C@@H]1C[C@H](CC(=O)N3CCCCC3)O[C@H](CO)[C@@H]1O2 9.17%
COCCCNC(=O)c1ccc(-c2c(C)noc2C)c2ccoc12 -11% [at 12.3 µM]
CCOc1c(CNCc2ccc(C(=O)O)cc2)cccc1OC 1.89% [at 12.3 µM]
C[C@H](CO)N1C[C@H](C)[C@@H](CN(C)C(=O)c2ccccc2)OCCCC[C@H](C)Oc2ccc(NC(=O)c3ccccc3)cc2C1=O -52.7%
C[C@H]1CCCCO[C@@H](CN(C)C(=O)Cc2ccccc2)[C@@H](C)CN([C@@H](C)CO)C(=O)c2cc(NC(=O)c3ccccc3)ccc2O1 -43.3%
C[C@H]1CCCCO[C@@H](CN(C)S(=O)(=O)c2ccc(Cl)cc2)[C@@H](C)CN([C@@H](C)CO)C(=O)c2cc(NS(=O)(=O)c3cn(C)cn3)ccc2O1 3.67%
COC(=O)CN(C(=S)Nc1ccc(Cl)cc1)C1CC(=O)N(c2ccc(OC)cc2)C1=O (configuration not stated) -3.79% [at 12.3 µM]
O=C(c1ccccc1)N1CCN(C(=O)c2cc3nc(-c4ccccc4)cc(C(F)(F)F)n3n2)CC1 13.3% [at 12.3 µM]
CC(C)NC(=O)N[C@@H]1CC[C@H](CC(=O)NCCN2CCCC2)O[C@@H]1CO 20.3%
Cc1noc(C)c1NC(=O)Nc1cccc2c1O[C@@H](CN(C)CC1CCCCC1)[C@H](C)CN([C@@H](C)CO)C2=O -120%
COc1ccc(C(CCNCc2ccccc2F)c2ccc(F)cc2)cc1 (configuration not stated) -1.51% [at 12.3 µM]
Cc1ccccc1-n1cc(CNC(=O)C2CCC(=O)N(C3CC3)C2)cn1 (configuration not stated) 5.76% [at 12.3 µM]
C[C@@H]1CN([C@@H](C)CO)S(=O)(=O)c2ccc(C#C[C@@H](C)O)cc2O[C@@H]1CN(C)CC1CC1 -13.5%
COC(=O)[C@]1(Cc2ccccc2)N[C@H](CN(C)S(=O)(=O)c2ccc(OC(F)(F)F)cc2)[C@@H]2C(=O)N(Cc3ccccc3)C(=O)[C@@H]21 48.1% [at 12.3 µM]
Cn1c(Nc2cccc(Cl)c2)nc2ccccc21 -29.5% [at 12.3 µM]
COc1ccc(Cl)cc1NC(=O)CN(C)C(=O)c1cc2ccccc2cc1OC 26.5% [at 12.3 µM]
NC(c1ccccc1)c1csc(NC(=O)Nc2cccc(C(F)(F)F)c2)n1 (configuration not stated) 39.2% [at 12.3 µM]
C[C@H](CO)N1C[C@H](C)[C@@H](CN(C)Cc2ccc3c(c2)OCO3)Oc2c(cccc2N(C)C)C1=O -26.8%
CO[C@H]1CN(C)C(=O)c2cc(NS(=O)(=O)c3ccccc3)ccc2OC[C@H](C)N(C(=O)NC(C)C)C[C@@H]1C -19%
Cc1noc(C)c1-c1ccc(C(=O)NCc2ccncc2)c2occc12 -7.55% [at 12.3 µM]
CCN(CC)C(=O)C1=C(C)N(Cc2ccccc2)C(=O)C(CC(=O)NC(c2ccccc2)c2ccccc2)C1 (configuration not stated) -23.1% [at 12.3 µM]
C[C@@H]1CN([C@H](C)CO)S(=O)(=O)c2ccc(C#C[C@@H](C)O)cc2O[C@H]1CN(C)C(=O)C1CCCCC1 -6.31%
Cc1ccc(-c2nc3ccc(Cl)cn3c2Cc2ccccc2)cc1 -27% [at 12.3 µM]
O=C(C[C@@H]1CC[C@@H]2[C@H](COC[C@H](O)CN2C(=O)c2cccnc2)O1)NC1Cc2ccccc2C1 -0.583%
CN1C(=O)c2cc(NC(=O)c3cnccn3)ccc2OC[C@@H]2O[C@H](CC(=O)O)CC[C@@H]21 -25.8%
COc1ccccc1NC(=O)N[C@H]1CC[C@@H](CCn2cc(C3(O)CCCC3)nn2)O[C@@H]1CO -2.19%
C[C@@H]1CN([C@H](C)CO)C(=O)Cc2cc(NC(=O)c3ccncc3)ccc2O[C@H]1CN(C)Cc1ccc(-c2ccccc2)cc1 18.5%
C[C@@H]1CN([C@H](C)CO)C(=O)c2cccc(NS(=O)(=O)c3ccc(Cl)cc3)c2O[C@H]1CN(C)Cc1ccc(C(F)(F)F)cc1 9.64%
CNC(=O)C[C@@H]1CC[C@H]2[C@H](COc3ccc(NC(=O)C4CC4)cc3C(=O)N2C)O1 12%
COc1ccc(CN(C)C[C@@H]2OCCCC[C@@H](C)Oc3ccc(NC(=O)Nc4ccc(C(F)(F)F)cc4)cc3C(=O)N([C@H](C)CO)C[C@H]2C)cc1 40.3%
O=C(C[C@@H]1CC[C@@H]2[C@H](COC[C@H](O)CN2Cc2ccc(F)cc2)O1)NCc1ccncn1 -13.2%
CO[C@@H]1CN(C)C(=O)c2ccc(NC(=O)c3cccc(Oc4ccccc4)c3)cc2OC[C@H](C)NC[C@@H]1C 12.8%
C[C@H](CO)N1C[C@H](C)[C@@H](CN(C)C(=O)Nc2ccc3c(c2)OCO3)Oc2ccc(NS(=O)(=O)c3ccc(Cl)cc3)cc2CC1=O -30.5%
O=C(N[C@@H]1C=C[C@H](CC(=O)N2CCCCC2)O[C@H]1CO)c1cccc(F)c1 2.78%
CN1C(=O)c2cc(NC(=O)c3ccc4c(c3)OCO4)ccc2OC[C@@H]2O[C@H](CC(=O)O)CC[C@H]21 -18.9%
N#C[C@H]1[C@H](c2ccc(C#Cc3ccc(F)cc3)cc2)[C@@H](CO)N1C(=O)C1CCCC1 10.1%
COCc1cn(CC[C@@H]2CC[C@@H](NC(=O)Cc3cccnc3)[C@@H](CO)O2)nn1 7.99%
CN1C(=O)c2cc(NS(=O)(=O)CC(F)(F)F)ccc2OC[C@H]2O[C@@H](CC(=O)NCc3ccc(Cl)c(Cl)c3)CC[C@@H]21 -8.14%
CN(C)C=NC(=O)c1cccn1-c1ncc(C(F)(F)F)cc1Cl 8.04% [at 12.3 µM]
C[C@@H]1CN([C@@H](C)CO)C(=O)c2cc(NS(=O)(=O)c3ccccc3)ccc2O[C@@H](C)CCCCO[C@H]1CN(C)S(=O)(=O)c1cccs1 -25.8%
C[C@H](NC(=O)C[C@H]1CC[C@H]2[C@@H](COC[C@H](O)CN2C(=O)Nc2cccc(Cl)c2)O1)c1ccccc1 -9.13%
CC(C)NC(=O)Nc1ccc2c(c1)C(=O)N([C@H](C)CO)C[C@H](C)[C@@H](CN(C)C(=O)CCCN(C)C)OCCCC[C@@H](C)O2 2.66%
C[C@@H]1CN([C@@H](C)CO)C(=O)c2cc(NC(=O)Nc3cccc4ccccc34)ccc2O[C@H]1CN(C)Cc1ccc(Cl)c(Cl)c1 2.97%

inhibition, active:
CC(Oc1ccc(-c2ccccc2)c(F)c1)c1ccn(S(=O)(=O)c2cccc3ccccc23)n1 (configuration not stated) 58.1% [at 12.3 µM]
COc1ccc(-n2c(C)cc(C(=O)CSc3nnc(-c4cccs4)o3)c2C)cc1 89.2% [at 12.3 µM]
Cc1nn(Cc2ccc(F)cc2)c(C)c1NC(=O)c1noc2c1CCc1ccccc1-2 57.4% [at 12.3 µM]
CN1CC(c2ccccc2)C2(COc3ccccc3C2=O)C12C(=O)Nc1ccccc12 (configuration not stated) 108% [at 12.3 µM]
COC(=O)[C@@]12CCCN1[C@H](c1ccc(-c3ccc(F)cc3)c(OC)c1)[C@H]1C(=O)N(C)C(=O)[C@H]12 71.6% [at 12.3 µM]
Cn1c(-c2sccc2OCc2cccc(C(F)(F)F)c2)n[nH]c1=S 63.4% [at 12.3 µM]
CCN(C[C@H]1N[C@@](CC)(C(=O)OC)[C@H]2C(=O)N(Cc3ccccc3)C(=O)[C@@H]12)S(=O)(=O)c1ccc(C(F)(F)F)cc1 99.4% [at 12.3 µM]
CN(C)CCCn1c(=O)n(Cc2ccccc2)c(=O)c2c3c(sc21)CCCCC3 63.7% [at 12.3 µM]
COc1ccc(NC(=O)Nc2ccc3c(c2)C(=O)N([C@@H](C)CO)C[C@H](C)[C@H](CN(C)Cc2ccc(C(F)(F)F)cc2)OCCCC[C@H](C)O3)cc1 55.7%
COc1ccc(NC(=O)Nc2ccc3c(c2)CC(=O)N([C@H](C)CO)C[C@H](C)[C@H](CN(C)S(=O)(=O)c2ccccc2)O3)cc1 59.1%
C[C@H]1CCCCO[C@@H](CN(C)Cc2ccc(C(F)(F)F)cc2)[C@@H](C)CN([C@@H](C)CO)C(=O)c2cc(NC(=O)Nc3ccccc3)ccc2O1 86.8%
C[C@H]1CN([C@@H](C)CO)C(=O)c2cc(NC(=O)Nc3ccc4c(c3)OCO4)ccc2O[C@H]1CN(C)S(=O)(=O)c1ccc(F)cc1 68.9%
C[C@@H]1CN([C@@H](C)CO)C(=O)c2cc(NC(=O)c3ccncc3)ccc2O[C@@H]1CN(C)Cc1ccncc1 85.6%
C[C@H](CO)N1C[C@H](C)[C@H](CN(C)S(=O)(=O)c2cccs2)Oc2ccc(NS(=O)(=O)c3ccc(Cl)cc3)cc2CC1=O 55.2%
O=C(C[C@@H]1C[C@@H]2c3cc(NS(=O)(=O)c4ccc(F)cc4)ccc3O[C@@H]2[C@H](CO)O1)NCc1ccccc1F 90.3%
